Experiment [1] relates to RAW-Dual. Kind of experiment: NF-kB SEAP reporter activity, fold change vs agonist alone; cytotoxicity flag (confluency mask): not cytotoxic; higher = enhanced NF-kB activity. The procedure, abridged:
(§1)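 Supernatant from RAW-Dual macrophages was read after 20 hours for IRF by QuantiLuc luminescence and for NF-κB by QuantiBlue absorbance at 620 nm. The cells (50,000 cells/well in DMEM, 384-well plates, 37 °C, 5% CO2) had received 50 nL of library stock by pin tool and, 1 h later, a PRR agonist. Reporter activity is expressed relative to agonist-alone wells as fold change, and wells were flagged cytotoxic if IncuCyte confluency was under 70% of agonist controls in both mask sets.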

Experiment [2] has as its system RAW-Dual. Kind of experiment: NF-kB SEAP reporter activity, fold change vs agonist alone; higher = enhanced NF-kB activity. The note with it: library stock concentration (final ~1000-fold dilution): 10 mM. The procedure, abridged:
as §1

Experiment [3] has as its system RAW-Dual. Kind of experiment: NF-kB SEAP reporter activity, fold change vs agonist alone; cytotoxicity flag (confluency mask): cytotoxic (confluency <70% of control); higher = enhanced NF-kB activity. The procedure, abridged:
as §1

[4] abbreviates: agonist: ODN 1826 (TLR9) 0.5 ug/mL.
Setting [5] is: agonist: Pam2CSK4 (TLR2/6) 0.1 ug/mL.
[6] abbreviates: agonist: Pam3CSK4 (TLR2/1) 0.1 ug/mL.
Setting [7] is: cytotoxicity flag (confluency mask): not cytotoxic, agonist: Imiquimod (TLR7) […].
Setting [8] is: cytotoxicity flag (confluency mask): not cytotoxic, agonist: MPLA (TLR4) […].
Setting [9] is: cytotoxicity flag (confluency mask): cytotoxic (confluency <70% of control), agonist: MPLA (TLR4) […].

In all, about 2,900 compounds were measured (“NF-kB SEAP reporter activity, fold change vs agonist alone”: median about 0.99, highest 2% from about 2.6 on). What follows is part of a selection rich in the highest values, with near analogues and random picks from the rest.

For `CN1C(=N)NC(C)(c2cc(NC(=O)c3ccc(F)cn3)ccc2F)CS1(=O)=O.O=C(O)C(F)(F)F` (stereo not given) (library stock concentration (final ~1000-fold dilution): 10 mM), the “NF-kB SEAP reporter activity” value came to 0.826 in the experiment on RAW-Dual [1] (agonist: LPS (TLR4) 0.1 ug/mL), 0.731 in the experiment on RAW-Dual [1] (setting [4]), 0.823 in the experiment on RAW-Dual [1] (setting [5]) and 0.856 in the experiment with RAW-Dual [1] (setting [6]).
Consider `CN1C(=N)NC(C)(c2cc(NC(=O)c3ccc(F)cn3)ccc2F)CS1(=O)=O.O=C(O)C(F)(F)F` (stereo not given), for which the “NF-kB SEAP reporter activity” value is 0.873 in the experiment on RAW-Dual [2] (setting [7]) and 0.781 in the experiment with RAW-Dual [2] (setting [8]).
As to `O=C(OCC1OC(OC(=O)c2cc(O)c(O)c(OC(=O)c3cc(O)c(O)c(O)c3)c2)C(OC(=O)c2cc(O)c(O)c(OC(=O)c3cc(O)c(O)c(O)c3)c2)C(OC(=O)c2cc(O)c(O)c(OC(=O)c3cc(O)c(O)c(O)c3)c2)C1OC(=O)c1cc(O)c(O)c(OC(=O)c2cc(O)c(O)c(O)c2)c1)c1cc(O)c(O)c(OC(=O)c2cc(O)c(O)c(O)c2)c1` (stereo not given) (library stock concentration (final ~1000-fold dilution): 10 mM), the “NF-kB SEAP reporter activity” value in the experiment with RAW-Dual [1] (agonist: LPS (TLR4) 0.1 ug/mL) was found to be 1.25; in the experiment on RAW-Dual [1] (setting [4]) it was 0.116; in the experiment with RAW-Dual [1] (setting [5]), 1.04; in the experiment on RAW-Dual [1] (setting [6]), 0.185.
Take `O=C(OCC1OC(OC(=O)c2cc(O)c(O)c(OC(=O)c3cc(O)c(O)c(O)c3)c2)C(OC(=O)c2cc(O)c(O)c(OC(=O)c3cc(O)c(O)c(O)c3)c2)C(OC(=O)c2cc(O)c(O)c(OC(=O)c3cc(O)c(O)c(O)c3)c2)C1OC(=O)c1cc(O)c(O)c(OC(=O)c2cc(O)c(O)c(O)c2)c1)c1cc(O)c(O)c(OC(=O)c2cc(O)c(O)c(O)c2)c1` (stereo not given): the “NF-kB SEAP reporter activity” value was 0.144 in the experiment on RAW-Dual [2] (setting [7]) and 0.319 in the experiment with RAW-Dual [2] (setting [8]).
As for `C=CC1CC1(NC(=O)C1CC(Oc2ncc(OC)c3ccc(Cl)cc23)CN1C(=O)C(NC(=O)OC(C)(C)C)C(C)(C)C)C(=O)NS(=O)(=O)C1CC1` (stereo not given) (library stock concentration (final ~1000-fold dilution): 10 mM), the “NF-kB SEAP reporter activity” value in the experiment with RAW-Dual [3] (agonist: LPS (TLR4) 0.1 ug/mL) is 1.1; in the experiment with RAW-Dual [3] (setting [4]) it was 0.915; in the experiment on RAW-Dual [3] (setting [5]) it was 0.518; in the experiment with RAW-Dual [3] (setting [6]), 0.508.
In the case of `C=CC1CC1(NC(=O)C1CC(Oc2ncc(OC)c3ccc(Cl)cc23)CN1C(=O)C(NC(=O)OC(C)(C)C)C(C)(C)C)C(=O)NS(=O)(=O)C1CC1` (stereo not given), the “NF-kB SEAP reporter activity” value in the experiment on RAW-Dual [2] (setting [9]) is 1.06.
Regarding `Cc1cc(Nc2cc(N3CCN(C)CC3)nc(/C=C/c3ccccc3)n2)n[nH]1.O=C(O)C(O)C(O)C(=O)O`, the “NF-kB SEAP reporter activity” value with RAW-Dual [2] (setting [7]) worked out at 0.89; in the experiment on RAW-Dual [2] (setting [8]), 0.85.
Turning to `Cc1cc(Nc2cc(N3CCN(C)CC3)nc(/C=C/c3ccccc3)n2)n[nH]1.O=C(O)C(O)C(O)C(=O)O` (library stock concentration (final ~1000-fold dilution): 10 mM), the “NF-kB SEAP reporter activity” value amounted to 0.407 in the experiment on RAW-Dual [1] (agonist: LPS (TLR4) 0.1 ug/mL), 0.191 in the experiment on RAW-Dual [1] (setting [4]), 0.297 in the experiment on RAW-Dual [1] (setting [5]) and 0.279 in the experiment on RAW-Dual [1] (setting [6]).
As to `CNC(C)C(=O)NC(C(=O)N1CCCC1c1nc(C(=O)c2ccc(F)cc2)cs1)C1CCCCC1` (stereo not given), the “NF-kB SEAP reporter activity” value came out at 1.16 in the experiment on RAW-Dual [2] (cytotoxicity flag (confluency mask): cytotoxic (confluency <70% of control), agonist: Imiquimod (TLR7) […]) and 0.714 in the experiment with RAW-Dual [2] (setting [9]).
As for `CNC(C)C(=O)NC(C(=O)N1CCCC1c1nc(C(=O)c2ccc(F)cc2)cs1)C1CCCCC1` (stereo not given) (library stock concentration (final ~1000-fold dilution): 10 mM), the “NF-kB SEAP reporter activity” value in the experiment on RAW-Dual [3] (agonist: LPS (TLR4) 0.1 ug/mL) was determined as 0.436; with RAW-Dual [3] (setting [4]), 0.764; with RAW-Dual [3] (setting [5]), 0.902; in the experiment on RAW-Dual [3] (setting [6]) it was 0.517.
As for `O=c1cc(-c2ccc(O)cc2)oc2cccc(O)c12` (library stock concentration (final ~1000-fold dilution): 10 mM), the “NF-kB SEAP reporter activity” value in the experiment with RAW-Dual [1] (agonist: LPS (TLR4) 0.1 ug/mL) was found to be 1.55; with RAW-Dual [1] (setting [4]), 1.15; in the experiment on RAW-Dual [1] (setting [5]), 1.09; with RAW-Dual [1] (setting [6]) it was 1.82.
`O=c1cc(-c2ccc(O)cc2)oc2cccc(O)c12`: the entries for the “NF-kB SEAP reporter activity” value in the experiment with RAW-Dual [2] (setting [7]) and in the experiment on RAW-Dual [2] (setting [8]) were 1.07 and 1.37, respectively.
